{"source": "PubChem BioAssay (NCI)", "note": "This is part of a sample that, as a whole, favours compounds with a hit. Of some 83,000 tested, about 20% had one in any assay.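 Values shown are percent growth following 48 h exposure of cells in 96-well plates to a single concentration of compound; below 10 was considered active.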 Activity calls are given as the source filed them."}
{"tested_on": "SF-539 CNS", "experiment": "NCI-60 one-dose screen, 48 h (100 = growth as untreated, 0 = no growth, -100 = all killed)", "conditions": "10 µM unless noted"}
{"smiles": "COC(=O)[C@@H]1CCCN1C(=O)[C@H]1CCCN1C(=O)[C@@H](Cc1c[nH]c2ccccc12)NC(=S)Nc1cc(C(F)(F)F)cc(C(F)(F)F)c1", "growth": "62% (inactive)"}
{"smiles": "Cc1ccc(F)cc1NC(=O)c1cc(Cl)ccc1Nc1ccccc1", "growth": "62.5% (inactive)"}
{"smiles": "CC1=C(C(=O)OCC2CCN(C(=O)OC(C)(C)C)CC2)[C@@H](c2cccc(C#N)c2)C2=C(CC(C)(C)CC2=O)N1", "growth": "41.7% (inactive)"}
{"smiles": "CCCCCCc1cc2cc(-c3csc(/C=C/c4ccccc4)n3)c(=O)oc2cc1O", "growth": "-77.3% (active)"}
{"smiles": "COc1ccc(Br)c(/C=C2\\SC(=Nc3ccc(O)cc3)NC2=O)c1", "growth": "85.4% (inactive)"}
{"smiles": "COc1ccc(Cn2c(Br)c3c(c2Br)-c2nc(N)sc2CC3)cc1", "growth": "39.9% (inactive)"}
{"smiles": "COC(=O)c1cc2c(n1Cc1ccccc1)-c1oncc1CCC2", "growth": "69.1% (inactive)"}
{"smiles": "CCOC(=O)c1sc(-c2ccc(OS(=O)(=O)c3ccccc3[N+](=O)[O-])c(C=O)c2)nc1C", "growth": "76.6% (inactive)"}
{"smiles": "Clc1ncccc1Nc1ccc2nnc(-c3ccncc3)n2n1", "growth": "99.7% (inactive)"}
{"smiles": "O=C1NC(=O)C(=Cc2cn(Cc3cn(Cc4ccc(Cl)cc4Cl)nn3)c3ccccc23)C(=O)N1", "growth": "93% (inactive)"}
{"smiles": "CCCCCCn1c(=N)n(CC(O)COc2cccc(C)c2)c2ccccc21", "note": "(centres undefined)", "growth": "-86.4% (active)"}
{"smiles": "O=C(Nc1ncc(Cc2cccc(C(F)(F)F)c2)s1)C1COc2ccccc2O1", "note": "(centres undefined)", "growth": "95.8% (inactive)"}
{"smiles": "CN1C(=O)N(C)C2C1NN=c1s/c(=C\\c3ccc([N+](=O)[O-])cc3)c(=O)n12", "note": "(centres undefined)", "growth": "54.7% (inactive)"}
{"smiles": "O=C(c1nc2ccccc2[nH]1)C1C(c2ccc(F)cc2)C2CC3CCCCC3N2[C@@]12C(=O)Nc1ccc(Cl)cc12", "note": "(some centres undefined)", "growth": "55.5% (inactive)"}
{"smiles": "COc1ccc(/C=C/C(=O)c2ccc3cc(OC)c(OC)cc3c2)cc1OC", "growth": "23.5% (inactive)"}
{"smiles": "O=c1oc2ccc(F)cc2c(=O)n1-c1ccc(Br)cc1F", "growth": "2.6% (active)"}
{"smiles": "COc1cc(/C=C2\\CN(S(=O)(=O)c3ccccc3)C/C(=C\\c3cc(CN4CCCC4)c(O)c(OC)c3)C2=O)cc(CN2CCCC2)c1O", "growth": "-46.6% (active)"}
{"smiles": "CC(C)C[C@H](C(=O)N[C@@H](C)C(N)=O)N1CC=CCN(O)S1(=O)=O", "growth": "104% [5 µM] (inactive)"}
{"smiles": "CN(C)CCCNCc1ccc(-c2ccc(F)c(Cl)c2)o1", "growth": "60.8% (inactive)"}
{"smiles": "O=c1oc2ccc(-c3ccc(F)cc3F)cc2c(=O)n1-c1cccc(C(F)(F)F)c1", "growth": "9.91% (active)"}
{"smiles": "O=C(N=Nc1c(O)[nH]c2ccccc12)c1oc2ccccc2c1CN1CCN(c2ccccc2)CC1", "growth": "8.4% (active)"}
{"smiles": "O=C(Nc1ccc(Br)cc1F)c1cc(F)ccc1O", "growth": "4.66% (active)"}
{"smiles": "COc1cc(NC(=O)CCSc2nc3ccccc3c(=O)n2Cc2ccccc2)cc(OC)c1OC", "growth": "72.9% (inactive)"}
{"smiles": "O=C(Nc1ccc(I)cc1F)c1cc(F)ccc1O", "growth": "1.28% (active)"}
{"smiles": "COc1nccc2cc3c(=O)n4c(cc5ccccc54)c(=O)n3c12", "growth": "104% (inactive)"}
{"smiles": "O=C(COc1cc(O)c2c(=O)cc(-c3ccccc3)oc2c1)Nc1ccccc1", "growth": "91% (inactive)"}
{"smiles": "O=c1oc2ccc(-c3ccc(F)cc3F)cc2c(=O)n1-c1ccc(Cl)c(C(F)(F)F)c1", "growth": "29.4% (inactive)"}
{"smiles": "CCN1CCN(c2cc(C)c3cc(NC(=O)c4ccc(OC)c(OC)c4)ccc3n2)CC1", "growth": "45.2% (inactive)"}
{"smiles": "COc1ccc(Cn2c(Br)c3c(c2-c2cc(OC)c(OC)c(OC)c2)CCc2sc(NC(C)=O)nc2-3)cc1", "growth": "23.1% (inactive)"}
{"smiles": "COc1ccccc1C(=O)O/N=C(\\N)Cc1cccc2ccccc12", "growth": "97.2% (inactive)"}
{"smiles": "O=C(Nc1ccc(Cl)cc1F)c1cc(I)ccc1O", "growth": "16.4% (inactive)"}
{"smiles": "O=C(O)CCC(=O)c1ccc(C2CCCCCC2)cc1", "growth": "97.1% (inactive)"}
{"smiles": "CCCCOCc1cc(CN2CCN(C)CC2)c(O)c2ncccc12", "growth": "53.3% (inactive)"}
{"smiles": "COC(=O)/C(CCC=C(C)C)=C1\\[C@@H](OC(C)=O)C[C@@]2(C)[C@H]1C[C@@H](O)[C@H]1[C@@]3(C)CC[C@H](NCc4ccccc4)[C@@H](C)[C@@H]3CC[C@@]12C", "growth": "70% (inactive)"}
{"smiles": "O=C(NC1C(O)OC(CO)C(O)C1O)NS(=O)(=O)c1ccc(Cl)cc1", "note": "(centres undefined)", "growth": "101% (inactive)"}
{"smiles": "O=C(Nc1ccc(Br)cc1F)c1cc(Cl)ccc1O", "growth": "-1.11% (active)"}
{"smiles": "CCOC(=O)c1c(C=O)nc2ccccc2c1/C=C/c1ccc(Cl)cc1", "growth": "90.9% (inactive)"}
{"smiles": "COc1cccc2cc(N(C)c3nc(C)nc4ccsc34)ccc12", "growth": "-15.5% (active)"}
{"smiles": "COc1cc(/C=C/C(=O)c2c(C)nc3ccccc3c2/C=C/c2ccccc2)cc(OC)c1OC", "growth": "1.35% (active)"}
